Drawing on PubChem BioAssay (Tox21), this text covers Potency and outcome for ten molecules.

Experiment [1] can be described thus: qHTS assay to identify small molecule agonists of the RXR signaling pathway - cell viability counter screen (AID 1159529). Further: nearly all actives have a fitted effect of over 50% in size. Further: potency means the concentration at half of the fitted maximal effect. Put shortly: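 Tox21 10K compounds were tested for cytotoxicity against GeneBLAzer RXR-alpha HEK 293T cells grown in 2% charcoal-stripped FBS. Exposure lasted 16 hr at 37 C, 5% CO2; viability read by CellTiter-Glo luminescence.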
Background: Quantitative high-throughput screening tests each substance at several concentrations.

The nature of experiment [2]: qHTS assay to identify small molecule antagonists of the retinoid acid receptor (RAR) signaling pathway - cell viability counter screen (AID 1159551). Further: nearly all actives have a fitted effect of over 35% in size. Further: potency means the concentration at half of the fitted maximal effect. Put shortly: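 C3RL4 RARE-luciferase line; cpds + retinol 1 uM final, 6 h, 37 C/5% CO2; CellTiter-Glo ATP luminescence, 30 min RT.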
Experiment [3] can be described thus: qHTS assay to identify small molecule antagonists of the retinoic acid receptor (RAR) signaling pathway (AID 1159552; further: nearly all actives have a fitted effect of over 50% in size; further: potency means the concentration at half of the fitted maximal effect). The procedure, abridged: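 Overnight-plated C3RL4 reporter cells get compound, then retinol to 1 uM final; plates sit 6 hr at 37 C, 5% CO2. A luciferase reagent is added and light output recorded after 30 min at room temperature.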
Experiment [4] can be described thus: qHTS assay to identify small molecule antagonists of the estrogen related receptor (ERR) signaling pathway from Tox21 library - cell viability counter screen (AID 1224834). Further: nearly all actives have a fitted effect of over 30% in size. Further: potency means the concentration at half of the fitted maximal effect. The procedure, abridged:
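Multiplexed viability counter screen in ERR cells: 17.5 h compound exposure at 37 C, CellTiter-Fluor added, 30 min at 37 C/5% CO2, fluorescence read.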

In experiment [5] the target is Luciferin 4-monooxygenase (Photinus pyralis) (UniProt P08659). Kind of experiment: qHTS assay to identify small molecule inhibitors of firefly luciferase (AID 1224835). Further: nearly all actives have a fitted effect of over 25% in size. Further: potency means the concentration at half of the fitted maximal effect. Put shortly:
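Quantitative HTS format; KM concentrations of both substrates. Purified P. pyralis FLuc activity quantified from luminescence images.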

The nature of experiment [6]: qHTS assay to identify small molecule antagonists of the constitutive androstane receptor (CAR) signaling pathway - cell viability counter screen (AID 1224837). Further: nearly all actives have a fitted effect of over 45% in size. Further: potency means the concentration at half of the fitted maximal effect. The procedure, abridged: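 Read-out: CellTiter-Fluor fluorescence after 23 hr at 37 C/5% CO2. Cells: HepG2 double-stable for hCAR and CYP2B6-2.2kb. Compounds tested at 15 concentrations in the presence of CITCO, final concentration 50 nM.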

The target of experiment [7] is Nuclear receptor subfamily 1 group I member 3 (Homo sapiens) (UniProt Q14994). Kind of experiment: qHTS assay to identify small molecule antagonists of the constitutive androstane receptor (CAR) signaling pathway (AID 1224838).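 Further: HepG2 cells stably expressing hCAR with CYP2B6 luciferase reporter stimulated by CITCO; nearly all actives have a fitted effect of over 40% in size.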 Further: potency means the concentration at half of the fitted maximal effect. Put shortly:
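Read-out: ONE-Glo luciferase luminescence after 30 min at room temperature. HepG2-CYP2B6-hCAR double-stable cells, compounds in 15-point titration plus 50 nM CITCO final, 24 h at 37 C/5% CO2.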

Experiment [8] shares this target. The experiment in a line: qHTS assay to identify small molecule agonists of the constitutive androstane receptor (CAR) signaling pathway (AID 1224839). Further: nearly all actives have a fitted effect of over 15% in size. Further: potency means the concentration at half of the fitted maximal effect. Put shortly:
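Stable hCAR/CYP2B6-2.2kb HepG2 line in DMEM with 10% FBS; compounds (15 concentrations) and 0.75 uM PK11195 final, 24 h at 37 C/5% CO2, then ONE-Glo luminescence after 30 min.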

Experiment [9] in a line: qHTS assay to identify small molecule antagonists of the estrogen related receptor signaling pathway with the pleiotropic PPARgamma coactivator (PGC) from Tox21 10K library - cell viability counter screen (AID 1224840; active means well fitted cell-killing curve with a large enough effect in the repeat runs, not every such curve was filed as active; further: nearly all actives have a fitted effect of over 40% in size). Put shortly: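 Fluorescence read-out of CellTiter-Fluor viability reagent, added after cells had been exposed to compound in DMSO for 17.5 h at 37 C; 30 min development at 37 C/5% CO2. Cells: PGC/ERR line, 2,000/well.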

A short description of experiment [10]: qHTS assay to identify small molecule antagonists of the estrogen related receptor signaling pathway with the pleiotropic PPARgamma coactivator (PGC) from Tox21 10K library (AID 1224841; call rule not given here; further: actives are mostly falling curves and most rising ones were filed inactive; nearly all actives have a fitted effect of over 50% in size; further: potency means the concentration at half of the fitted maximal effect). Put shortly:
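Luminescence read-out (One-Glo luciferase reagent, 30 min at room temperature) from PGC/ERR cells exposed to DMSO-dissolved test compounds for 18 h at 37 C; cells, 2,000 per well, had been preincubated 6 h before compound transfer.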

Experiment [11] in a line: qHTS assay to identify small molecule agonists of the estrogen related receptor signaling pathway with the pleiotropic PPARgamma coactivator (PGC) from Tox21 10K library (AID 1224842). Further: nearly all actives have a fitted effect of over 15% in size. Put shortly: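 PGC/ERR reporter cells (NTP line) were seeded 2,000 per well, rested 6 h at 37 C/5% CO2, then pin-dosed with compounds in DMSO for 18 h at 37 C; luciferase read by One-Glo luminescence after 30 min at room temperature.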

Experiment [12] addresses Thyrotropin receptor (Homo sapiens) (UniProt P16473). The experiment in a line: qHTS assay to identify small molecule agonists of the thyroid stimulating hormone receptor (TSHR) signaling pathway (AID 1224843; calls by dose curve; further: nearly all actives have a fitted effect of over 45% in size; further: potency means the concentration at half of the fitted maximal effect). Put shortly:
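Using 15 concentrations per compound in triplicate, cAMP production was monitored in TSHR-HEK293 cells after 30 min compound incubation at RT; HTRF reagents followed, with fluorescence intensity recorded after 1 h.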

Experiment [13] can be described thus: qHTS assay to identify small molecule agonists of the constitutive androstane receptor (CAR) signaling pathway - cell viability counter screen (AID 1224836). Further: nearly all actives have a fitted effect of over 45% in size. Further: potency means the concentration at half of the fitted maximal effect. Put shortly: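 Fluorescence from CellTiter-Fluor indicates live cells after 23 h exposure. The human hepatoma line expresses hCAR and a CYP2B6-2.2kb reporter. Incubation medium contains 0.75 uM PK11195 (final).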

Experiment [14] can be described thus: qHTS assay to identify small molecule agonists of the retinoic acid receptor (RAR) signaling pathway (AID 1159553). The procedure, abridged: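 RARE-luc C3RL4 cells; overnight attachment 37 C/5% CO2; compound (DMSO) 6 hr; luciferase reagent, 30 min RT; luminescence read-out.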
Experiment [15] can be described thus: qHTS assay to identify small molecule antagonists of the estrogen related receptor (ERR) signaling pathway - cell viability counter screen (AID 1224818). Further: series mostly up to about 46 µM. Put shortly: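 Fluorescence from CellTiter-Fluor, read 30 min after reagent addition at 37 C, measured viability of ERR cells exposed to compounds for 17.5 h. Cells had settled 6 h before dosing.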
A short description of experiment [16]: qHTS assay to identify small molecule antagonists of the estrogen related receptor (ERR) signaling pathway (AID 1224819;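 further: luminescence from an ERR-driven luciferase reporter measured with One-Glo reagent; series mostly up to about 46 µM; nearly all actives have a fitted effect of over 50% in size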). The procedure, abridged:
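Luminescence readout (One-Glo, 30 min, RT) of ERR cell line after 18 h compound exposure at 37 C; cells seeded 2,000/well, pre-incubated 6 h, compounds pinned from DMSO stocks.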

Experiment [17] is described as follows: qHTS assay to identify small molecule agonists of the estrogen related receptor (ERR) signaling pathway (AID 1224820). Put shortly:
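Following a 6 h settling period, 2,000 ERR cells per well receive DMSO-dissolved compounds by pin tool and incubate 18 h at 37 C; agonist activity is scored from One-Glo luminescence read 30 min post-addition.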

The subject of experiment [18] is estrogen-related receptor alpha (ERRalpha) with PGC-1alpha coactivator, human. Kind of experiment: qHTS assay to identify small molecule antagonists of the estrogen related receptor signaling pathway with the pleiotropic PPARgamma coactivator (PGC) (AID 1224821; calls by dose curve). Put shortly:
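Screening used NTP's PGC/ERR cells, dosed via pin tool with compound in DMSO alongside positive and negative controls. After 18 h at 37 C, One-Glo reagent sat 30 min at room temperature before luminescence detection.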

Experiment [19] can be described thus: qHTS assay to identify small molecule antagonists of the estrogen related receptor signaling pathway with the pleiotropic PPARgamma coactivator (PGC) cell viability counter screen (AID 1224822; further: series mostly up to about 46 µM). The procedure, abridged:
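Fluorescence read-out of CellTiter-Fluor after 30 min at 37 C; PGC/ERR cells, 2,000 per well, had been exposed to DMSO-dissolved compounds for 17.5 h following a 6 h pre-incubation.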

Experiment [20] in a line: qHTS assay to identify small molecule agonists of the estrogen related receptor signaling pathway with the pleiotropic PPARgamma coactivator (PGC) (AID 1224823). Put shortly:
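In this quantitative high-throughput screen, an 18 h, 37 C treatment of PGC/ERR cells with compounds in DMSO preceded a One-Glo luminescence read taken after 30 min at room temperature.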

“And” between values parts separate entries of the source, which are not always exact repeats. Equal entries are not always repeated. Records with an inconclusive call do not appear. Some structures have more than one record in an assay (separate samples or runs), and their calls can disagree. The source made the active and inactive calls. Unless noted, the call rests on the fitted dose curve; in most records, active means well fitted curve in the direction sought with a large enough effect in the repeat runs; inconclusive means weak or mixed curves; inactive means no such curve, though single readings can be large; an effect the other way counts as inactive or inconclusive.

Thyrotropin receptor (Homo sapiens), sequence (P16473 whole entry, looked up): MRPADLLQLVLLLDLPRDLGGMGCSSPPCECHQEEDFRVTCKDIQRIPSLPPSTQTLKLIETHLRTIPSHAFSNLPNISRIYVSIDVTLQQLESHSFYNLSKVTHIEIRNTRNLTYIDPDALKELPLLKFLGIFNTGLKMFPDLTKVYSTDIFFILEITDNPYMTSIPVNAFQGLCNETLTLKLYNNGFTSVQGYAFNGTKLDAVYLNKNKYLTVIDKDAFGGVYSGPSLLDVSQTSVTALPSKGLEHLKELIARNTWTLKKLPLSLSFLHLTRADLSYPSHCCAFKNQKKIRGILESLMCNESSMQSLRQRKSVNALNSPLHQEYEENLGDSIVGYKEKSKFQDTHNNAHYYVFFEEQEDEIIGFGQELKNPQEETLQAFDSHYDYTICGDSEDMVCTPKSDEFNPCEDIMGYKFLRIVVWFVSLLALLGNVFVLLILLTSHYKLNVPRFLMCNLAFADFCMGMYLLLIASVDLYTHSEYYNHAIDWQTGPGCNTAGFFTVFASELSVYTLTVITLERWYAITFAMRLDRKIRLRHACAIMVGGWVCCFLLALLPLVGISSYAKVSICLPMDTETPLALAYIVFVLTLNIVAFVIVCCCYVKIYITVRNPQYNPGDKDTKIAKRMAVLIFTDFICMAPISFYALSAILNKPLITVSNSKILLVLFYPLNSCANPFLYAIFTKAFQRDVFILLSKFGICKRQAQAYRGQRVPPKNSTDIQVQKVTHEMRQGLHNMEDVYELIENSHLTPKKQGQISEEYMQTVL
Nuclear receptor subfamily 1 group I member 3 (Homo sapiens), sequence (Q14994 whole entry, looked up): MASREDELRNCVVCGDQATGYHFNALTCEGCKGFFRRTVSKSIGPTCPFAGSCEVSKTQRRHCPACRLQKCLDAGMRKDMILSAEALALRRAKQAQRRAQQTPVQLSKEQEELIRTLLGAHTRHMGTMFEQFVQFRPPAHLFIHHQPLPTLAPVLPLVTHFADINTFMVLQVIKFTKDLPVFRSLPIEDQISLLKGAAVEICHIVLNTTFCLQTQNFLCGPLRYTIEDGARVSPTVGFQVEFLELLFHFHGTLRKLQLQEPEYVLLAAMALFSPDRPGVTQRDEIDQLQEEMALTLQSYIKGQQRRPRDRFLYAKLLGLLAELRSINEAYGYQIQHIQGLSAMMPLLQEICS
Luciferin 4-monooxygenase (Photinus pyralis), sequence (P08659 whole entry, looked up): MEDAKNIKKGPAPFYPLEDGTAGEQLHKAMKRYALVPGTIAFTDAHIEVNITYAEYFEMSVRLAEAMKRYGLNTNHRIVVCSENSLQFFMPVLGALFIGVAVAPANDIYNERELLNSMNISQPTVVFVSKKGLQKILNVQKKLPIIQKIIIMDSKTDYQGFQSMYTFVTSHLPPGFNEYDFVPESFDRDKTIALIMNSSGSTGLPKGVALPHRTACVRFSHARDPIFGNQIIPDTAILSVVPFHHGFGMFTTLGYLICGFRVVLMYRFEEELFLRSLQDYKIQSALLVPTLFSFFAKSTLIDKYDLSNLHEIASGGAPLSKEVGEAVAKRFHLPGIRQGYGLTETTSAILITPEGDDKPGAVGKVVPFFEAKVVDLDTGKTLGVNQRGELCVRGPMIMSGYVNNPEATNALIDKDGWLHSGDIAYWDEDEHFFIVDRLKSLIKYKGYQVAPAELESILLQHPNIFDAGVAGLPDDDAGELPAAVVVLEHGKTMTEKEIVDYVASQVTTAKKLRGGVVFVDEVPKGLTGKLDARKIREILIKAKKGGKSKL

Regarding `Cc1ccc(CCl)cc1`, the Potency result in experiment [1], in [2], in experiment [3], in experiment [4], in experiment [5] and in experiment [6] was “inactive” throughout. For the same molecule, the Potency entry in experiment [7], in [8], in experiment [9], in experiment [10], in [11] and in [12] was “inactive” each time.

`ClCCN1CCOCC1`: the Potency result in experiment [1], in experiment [2], in experiment [3], in experiment [4], in experiment [5] and in [13] was “inactive” in each case. Besides, the Potency result in experiment [6], in experiment [9], in experiment [10], in [11] and in experiment [12] was “inactive” in each case.

In the case of `N#CCCC(Br)(C#N)CBr` (configuration not stated), the Potency is 38.9 µM (active) in experiment [1]; 68.6 µM (active) in experiment [2]; 21.7 µM (active) in experiment [3]; 35.6 µM (active) in [5]; 61.1 µM (active) in experiment [6]; 68.6 µM (active) in experiment [7]. Besides, the Potency in [12] is 4.86 µM (active). Further, in experiment [8], the Potency entry is “inactive”.

Consider `Clc1ccc(C(c2ccc(Cl)cc2)C(Cl)(Cl)Cl)cc1`, for which the Potency in experiment [1] was 22 µM (active) and 30.9 µM (active) and 23.9 µM (active); in [10], 17.4 µM (active) and inactive. In addition, the Potency result in experiment [2], in experiment [4], in experiment [5], in experiment [13], in experiment [6] and in experiment [9] was “inactive” throughout. Besides, the Potency entry in experiment [11] is “inactive”.

Take `CC(=[OH+])/C=C(/C)[O-].CC(=[OH+])/C=C(\C)[O-].CC(=[OH+])/C=C(\C)[O-].[Fe]`: the Potency result in experiment [1], in [2], in [4], in experiment [13], in [6] and in [9] was “inactive” in each case. The Potency in experiment [5] is 39.9 µM (active).

`CC1(C)C(/C=C(\Cl)C(F)(F)F)C1C(=O)OC(C#N)c1cccc(Oc2ccccc2)c1` (configuration not stated): the Potency result in experiment [1], in experiment [2], in experiment [4], in experiment [5], in experiment [13] and in experiment [6] was “inactive” in each case. Besides, the Potency entry in experiment [8], in [9] and in experiment [12] was “inactive” throughout.

In the case of `S=C(SSC(=S)N1CCCCC1)N1CCCCC1`, the Potency in experiment [1] is 0.12 µM (active); in experiment [4], 0.531 µM (active); in [5], 1.74 µM (active); in experiment [13], 0.841 µM (active); in experiment [6], 0.335 µM (active); in experiment [7], 0.376 µM (active). Besides, the Potency entry in experiment [2], in experiment [8], in experiment [11] and in experiment [12] was “inactive” in each case.

For the molecule `C[C@]12Cc3nonc3C[C@@H]1CC[C@@H]1[C@@H]2CC[C@@]2(C)[C@H]1CC[C@]2(C)O`, the Potency in [1] was 21.3 µM (active); in experiment [4], 29.8 µM (active). In addition, the Potency entry in experiment [2], in experiment [14], in experiment [5], in [6], in [11] and in experiment [12] was “inactive” each time.

For `N#Cc1ccccc1N`, the Potency result in experiment [1], in experiment [2], in [4], in [5], in experiment [13] and in experiment [6] was “inactive” in each case. The Potency entry in experiment [7], in experiment [8], in [9], in experiment [11] and in [12] was “inactive” in each case.

Consider `O=[N+]([O-])c1cc([N+](=O)[O-])c2ccccc2c1`, for which the Potency result in [1], in experiment [2], in experiment [14], in experiment [16], in [18] and in experiment [19] was “inactive” in each case. Besides, the Potency result in experiment [4], in experiment [5], in experiment [6], in experiment [7], in [9] and in experiment [11] was “inactive” throughout. Besides, the Potency entry in experiment [12] was “inactive”. Besides, the molecule was called inactive in experiment [15], in experiment [17] and in experiment [20]. For the same molecule, the Potency in experiment [8] is 24.3 µM (active).
